In PubChem BioAssay (Tox21):
Unmarked numbers belong to inactive results. Activity calls are given as the source filed them. Calls come from the whole dose curve; as a rule, active = well fitted activation curve with a large enough effect in the repeat runs; inconclusive = weak or mixed curves; inactive = flat fitted curve, though single readings scatter.

Assay: A CellTox Green Cytotoxicity Assay to monitor cytotoxicity in HepG2 cells - 0 hour (AID 1224882); note: nearly all actives have a fitted effect of over 35% in size
Settings: CellTox Green fluorescence; series mostly up to 76.8 µM; cytotoxicity: at the top concentration
Text: National Center for Advancing Translational Sciences [NCATS]
NIH Chemical Genomics Center [NCGC]
U.S. Environmental Protection Agency [EPA]
National Institutes of Environmental Health Sciences [NIEHS]
National Toxicology Program [NTP]
Cell-based models are critical for drug discovery. Determining the natural cytotoxic effects resulting from test compounds is an essential research activity. A CellTox Green Cytotoxicity Assay to monitor cytotoxicity in real time of continues cell culture during 40 hours of the compound treatment was used to screen Tox21 10K library compounds in HepG2 cells. CellTox Green Cytotoxicity Assay is a nonlytic, homogeneous, biofluorescent method to measure cytotoxicity in cell culture after experimental manipulation. The assay system uses a proprietary asymmetric cyanine dye that is excluded from viable cells but preferentially stains the dead cell's DNA. […] Viable cells produce no appreciable increases in fluorescence. Therefore, the fluorescence signal produced by the binding interaction with dead cell DNA is proportional to cytotoxicity.
The mixture of HepG2 cell suspension and reagents were dispensed at 600cells/6 ul/well in 1536-well tissue culture treated black solid bottom plates using a Multidrop dispenser. After the assay plates were incubated at a 37 C/5% CO2 incubator for 5 hours, 23 nL of compounds dissolved in DMSO, positive and negative controls was transferred to the assay plate by a pintool work station. The plates were incubated at 37 C for 40 hours. The fluorescence intensity were measured at 0h, 8h, 16h, 24h, 32h and 40h time points using ViewLux plate reader during compound treatment.
% is set by controls: 0 for no effect and ±100 for the full control effect; potency is the fitted concentration of half-maximal effect.

SMILES | cytotoxicity | Potency
C#CCO | -6.3% | –
C[C@]12Cc3cn[nH]c3C[C@@H]1CC[C@@H]1[C@@H]2CC[C@@]2(C)[C@H]1CC[C@]2(C)O | 6.25% [at 35.3 µM] | –
CCCCC(CC)COC(=O)OOC(C)(C)C (stereo not given) | -0.528% | –
O=[N+]([O-])c1ccc(CCl)cc1 | 0.673% | –
COc1ccc2c(c1OC)C(=O)O[C@@H]2[C@H]1c2cc3c(cc2CCN1C)OCO3 | 2.75% | –
C=CCOC(=O)c1ccccc1N | -0.381% | –
CCC(C)Br (stereo not given) | 3.34% | –
CC(=O)[O][Sn]([c]1ccccc1)([c]1ccccc1)[c]1ccccc1 | -7.12% | –
CCC1(CC)C(=O)N=C(O)NC1=O | -4.75% | –
CN1C(=O)[C@@H](NC(=O)c2cc3ccccc3[nH]2)N=C(c2ccccc2)c2ccccc21 | -0.0361% [at 35.3 µM] | –
Cc1nn(-c2cc(NS(C)(=O)=O)c(Cl)cc2Cl)c(=O)n1C(F)F | -1.2% | –
[Cl-].[Cl-].[Cl-].[Yb+3] | -7.65% | –
O=C(O)CCCCCCNC1c2ccccc2CCc2ccccc21 | 1.07% [at 35.3 µM] | –
CNN | 3.16% | –
C[C@]12CC[C@H]3[C@@H](CCC4=CC(=O)CC[C@@H]43)[C@@H]1CC[C@@H]2OC(=O)CCc1ccco1 | 2.51% [at 35.3 µM] | –
COc1ccc(Cc2nccc3cc(OC)c(OC)cc23)cc1OC | 1.74% [at 35.3 µM] | –
CC(Cl)CCl (stereo not given) | -3.26% | –
CCC[CH2][Sn]([CH2]CCC)([CH2]CCC)[O][Sn]([CH2]CCC)([CH2]CCC)[CH2]CCC | 5.3% [at 6.97 µM] | –
CC(O)C(=O)[O][Hg][c]1ccccc1 (stereo not given) | 10.1% | –
C=CC(=O)[O][Sn]([CH2]CCC)([CH2]CCC)[CH2]CCC | 0.44% | –

SMILES | cytotoxicity | Potency
CC(=O)[O-].CC(=O)[O-].CC(=O)[O-].[Sb+3] | -11% [at 2.72 µM] | –
CN1CCc2cc(Cl)c(O)cc2[C@H]2c3ccccc3CC[C@@H]21 | -0.953% [at 35.3 µM] | –
Oc1cc(Cl)c(Cl)c(Cl)c1Cl | 0.413% | –
ClC(Cl)C(Cl)(Cl)Cl | 3.51% | –
CC1(C)C(C=C(Cl)Cl)C1C(=O)OC(C#N)c1ccc(F)c(Oc2ccccc2)c1 (stereo not given) | 0.849% | –
CCN(CC)C(=O)N[C@@H]1C=C2c3cccc4[nH]cc(c34)C[C@@H]2N(C)C1 | -4.36% [at 35.3 µM] | –
O=C(N[C@@H]1N=C(c2ccccc2F)c2cccc3c2N(CC3)C1=O)c1cc2ccccc2[nH]1 | – | 26.8 µM (active)
CC(=O)[O][Pb]([c]1ccccc1)([c]1ccccc1)[c]1ccccc1 | -1.02% | –
COC(=O)/C=C(\C)OP(=O)(OC)OC | -5% | –
CCOP(=O)(OCC)Oc1cc(C)nc(C(C)C)n1 | -0.0509% | –
CCNS(=O)(=O)C(F)(F)C(F)(F)C(F)(F)C(F)(F)C(F)(F)C(F)(F)C(F)(F)C(F)(F)F | 4.99% | –
CC(C)N(C(=O)CCl)c1ccccc1 | – | inactive
CCN(CC)CCc1c[nH]c2ccccc12 | 4.48% | –
Nc1nc(N)c(N)c(N)n1 | – | 49.2 µM (active)
N#CC(C#N)=NNc1cccc(Cl)c1 | -2% | –
COP(=S)(OC)Oc1ccc([N+](=O)[O-])c(C)c1 | -1.85% | –
CCOP(=S)(OCC)SC(CCl)N1C(=O)c2ccccc2C1=O (stereo not given) | 13.3% | –
ClC1=C(Cl)[C@]2(Cl)[C@@H]3[C@H]4C[C@H]([C@@H]5O[C@H]45)[C@@H]3[C@@]1(Cl)C2(Cl)Cl | 4.88% | –
C[C@]12C/C(=C/O)C(=O)C[C@@H]1CC[C@@H]1[C@@H]2CC[C@@]2(C)[C@H]1CC[C@]2(C)O | – | inactive
CCCCCON=O | 5.64% | –
